In PubChem BioAssay AID1159580 (chemical genetic matrix, 2015):
Among all 5,500 compounds or so, about 2,000 (36%) were called active. Another 18% or so got no clear call; they are omitted. Cut-off read from the data, not from the text of the source: active = normalized growth mostly below about 0.91 (no sharp cut-off); inconclusive = no clear call, values can overlap the other calls; inactive = mostly above about 0.92. This is one part of the list.

Assay: chemical genetic growth profiling, strain panel (AID 1159580);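 note: tested at 20 µM; growth read once vehicle control cultures reached saturation at 30 °C; 1 = growth at the plate median or of vehicle wells; lower values mean less growth of the strain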
Settings: S. cerevisiae deletion strains, growth OD
[1] = locus YDL101C, strain DUN1, hits give low values
[2] = locus YHR030C, strain SLT2, hits give low values

Measured: normalized growth

O=C(Nc1ccc(Cl)cc1Cl)c1cnccn1
inactive: locus YAL013W, strain DEP1, hits give low values 0.943 | locus YBR229C, strain ROT2, hits give low values 0.963 | locus YCL061C, strain MRC1, hits give low values 0.98 | [1] 0.982 | locus YDL134C, strain PPH21, hits give low values 0.989 | locus YDR150W, strain NUM1, hits give low values 0.989 | locus YEL061C, strain CIN8, hits give low values 0.95 | locus YGR078C, strain PAC10, hits give low values 0.991 | locus YHR087W, strain rtc3, hits give low values 0.973 | locus YJR043C, strain POL32, hits give low values 1.01 | locus YJR075W, strain HOC1, hits give low values 1.01 | locus YLR058C, strain SHM2 (second series), hits give low values 0.975 | locus YLR262C, strain YPT6, hits give low values 0.87 | locus YML094W, strain GIM5, hits give low values 0.91 | locus YMR219W, strain ESC1, hits give low values 0.99 | locus YMR263W, strain SAP30, hits give low values 0.966 | locus YNL153C, strain GIM3, hits give low values 0.98 | locus YNL298W, strain CLA4 (second series), hits give low values 0.911 | locus YNL322C, strain KRE1, hits give low values 0.986 | locus YNR030W, strain Alg12, hits give low values 0.94 | locus YOL006C, strain TOP1, hits give low values 0.773 | locus YPL055C, strain LGE1, hits give low values 0.9 | locus YPL241C, strain CIN2, hits give low values 0.9 | locus YPR135W, strain CTF4, hits give low values 0.768
active: [2] 0.606 | locus YKL190W, strain CNB1, hits give low values 0.862 | locus YLR039C, strain RIC1, hits give low values 0.788 | locus YLR085C, strain ARP6, hits give low values 0.656

O=C(Nc1ccc(Cl)cc1Cl)c1cnccc1C(F)(F)F
inactive: locus YAR019C, strain CDC15, hits give low values 0.978 | locus YBL105C, strain PKC1, hits give low values 0.976 | locus YBR135W, strain CKS1, hits give low values 0.981 | locus YBR136W, strain MEC1, hits give low values 0.971 | locus YBR160W, strain CDC28, hits give low values 0.974 | locus YDL017W, strain CDC7, hits give low values 0.984 | locus YDL028C, strain MPS1, hits give low values 0.976 | [1] 0.964 | locus YDL108W, strain KIN28, hits give low values 0.97 | locus YDL132W, strain cdc53, hits give low values 0.972 | locus YDL214C, strain PRR2, hits give low values 0.987 | locus YDR052C, strain DBF4, hits give low values 0.977 | locus YDR054C, strain cdc34, hits give low values 0.977 | locus YDR226W, strain ADK1, hits give low values 0.976 | locus YDR477W, strain SNF1, hits give low values 0.981 | locus YER123W, strain YCK3, hits give low values 0.958 | locus YER133W, strain GLC7, hits give low values 0.976 | locus YFL009W, strain cdc4, hits give low values 0.971 | locus YFL029C, strain CAK1, hits give low values 0.975 | locus YFR003C, strain YPI1, hits give low values 0.977 | locus YFR019W, strain FAB1, hits give low values 0.98 | locus YFR028C, strain CDC14, hits give low values 0.97 | locus YGR040W, strain KSS1, hits give low values 0.977 | locus YGR052W, strain FMP48, hits give low values 1.13 | locus YGR092W, strain DBF2, hits give low values 0.998 | [2] 1.15 | locus YHR079C, strain IRE1, hits give low values 1.09 | locus YHR082C, strain KSP1, hits give low values 1.11 | locus YHR205W, strain SCH9, hits give low values 0.974 | locus YIL147C, strain SLN1, hits give low values 0.971 | locus YJL095W, strain BCK1, hits give low values 1.14 | locus YJL128C, strain PBS2, hits give low values 0.935 | locus YJL157C, strain FAR1, hits give low values 0.973 | locus YJR016C, strain ILV3, hits give low values 0.976 | locus YJR066W, strain TOR1 (second series), hits give low values 1 | locus YJR066W, strain TOR1, hits give low values 1.12 | locus YKL048C, strain ELM1, hits give low values 0.974 | locus YKL067W, strain YNK1, hits give low values 0.981 | locus YKL101W, strain HSL1, hits give low values 0.986 | locus YKL193C, strain SDS22, hits give low values 0.967 | locus YKL203C, strain TOR2, hits give low values 1.05 | locus YLR113W, strain HOG1, hits give low values 1.05 | locus YLR133W, strain CKI1, hits give low values 0.988 | locus YLR403W, strain SFP1, hits give low values 0.967 | locus YML070W, strain DAK1, hits give low values 0.98 | locus YMR001C, strain CDC5, hits give low values 0.972 | locus YMR205C, strain PFK2 (second series), hits give low values 0.993 | locus YMR277W, strain FCP1, hits give low values 0.962 | locus YNL006W, strain LST8, hits give low values 0.973 | locus YNL020C, strain ARK1, hits give low values 0.989 | locus YNL161W, strain CBK1, hits give low values 0.974 | locus YNL183C, strain NPR1, hits give low values 1.1 | locus YNL207W, strain RIO2, hits give low values 0.976 | locus YNL222W, strain SSU72, hits give low values 0.976 | locus YNL307C, strain MCK1 (second series), hits give low values 0.988 | locus YOL078W, strain AVO1, hits give low values 0.975 | locus YOL136C, strain PFK27, hits give low values 0.982 | locus YOR061W, strain CKA2, hits give low values 0.99 | locus YOR119C, strain RIO1, hits give low values 1.01 | locus YOR231W, strain MKK1, hits give low values 1.1 | locus YOR329C, strain SCD5, hits give low values 0.975 | locus YPL031C, strain PHO85, hits give low values 0.977 | locus YPL153C, strain RAD53, hits give low values 0.99 | locus YPL204W, strain HRR25, hits give low values 0.976 | locus YPL209C, strain IPL1, hits give low values 0.967 | locus YPL256C, strain CLN2, hits give low values 1.07 | locus YPR025C, strain CCL1, hits give low values 0.976 | locus YPR106W, strain ISR1, hits give low values 0.972 | locus YPR111W, strain DBF20, hits give low values 0.974 | strain NNK1, hits give low values 0.971 | strain TSCII, hits give low values 0.972
